Experimental data reported in PubChem BioAssay (EPA / NIEHS).
Several values for one entry are separate records, joined by “and”; a condition that tells them apart may be missing. Equal values may be shown once. Records with an inconclusive call do not appear. The source holds several records for some structures; these can differ, active in one and inactive in another. Activity calls are given as the source filed them. Rule for the calls, unless noted: active = hit-call score of the fitted dose curve at least 0.9, where 1 is the maximum; inconclusive = response in the unintended direction; inactive = score below 0.9.

Tests used:
[1] = target: Retinoic acid receptor alpha (Homo sapiens) (UniProt P10276); assay: ATG_RARa_TRANS: Attagene TRANS-FACTORIAL HepG2 Assay for human Retinoic Acid Receptor alpha (RARa) (AID 2283005);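 for AC50: potency for increased reporter signal meaning RARa activation over DMSO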
In short: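 Reporter transcripts, measured by RT-PCR with fluorescent labeling and capillary electrophoresis after 24 h dosing, reflect activity of an exogenous human RARa–GAL4 fusion in transiently transfected HepG2. Fitted for increase relative to DMSO.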

[2] = target: Peroxisome proliferator-activated receptor gamma (Homo sapiens) (UniProt P37231); assay: ATG_PPARg_TRANS: Attagene TRANS-FACTORIAL HepG2 Assay for human Peroxisome Proliferator-activated Receptor-gamma (PPARg) (AID 2283007)
In short: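 Human hepatoma HepG2, transient MRTU transfection, 24 h treatment. mRNA reporter signal by RT-PCR plus capillary electrophoresis, fluorescence detection; fitted for increase over DMSO negative control.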

[3] = target: Nuclear receptor subfamily 1 group I member 2 (Homo sapiens) (UniProt O75469); assay: ATG_PXR_TRANS: Attagene TRANS-FACTORIAL HepG2 Assay for human Pregnane X Receptor (PXR) (AID 2283008)
In short: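 HepG2 cells transiently transfected with multiple reporter units, here a PXR-GAL4 chimera driving a GAL4-UAS reporter; 24 h compound exposure. Reporter mRNA measured by RT-PCR, FAM labelling and capillary electrophoresis; gain of signal fitted against DMSO baseline.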

[4] = target: human Retinoic Acid Receptor gamma (RARg), RARG (gene 5916) (UniProt P13631); assay: ATG_RARg_TRANS: Attagene TRANS-FACTORIAL HepG2 Assay for human Retinoic Acid Receptor gamma (RARg) (AID 2283009);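 for AC50: AC50 is for reporter induction above DMSO meaning RARg activation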
In short: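 HepG2 transiently transfected with GAL4-UAS reporter units and chimeric NR-Gal4 constructs; 24 h compound exposure. Reporter mRNA quantified by RT-PCR, FAM labeling, HpaI digestion and capillary electrophoresis; gain-of-signal versus DMSO.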

[5] = target: human RAR-related Orphan Receptor gamma (RORg), RORC (gene 6097) (UniProt P51449); assay: ATG_RORg_TRANS: Attagene TRANS-FACTORIAL HepG2 Assay for human RAR-related Orphan Receptor gamma (RORg) (AID 2283011)
In short: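 Readout: reporter transcript induction (RT-PCR, fluorescent primer extension, capillary electrophoresis) after 24 h compound exposure of transiently transfected HepG2 cells carrying a RORg-Gal4 chimera and GAL4-UAS reporters; DMSO served as baseline, with increasing signal fitted.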

[6] = target: Retinoic acid receptor RXR-alpha (Homo sapiens) (UniProt P19793); assay: ATG_RXRa_TRANS: Attagene TRANS-FACTORIAL HepG2 Assay for human Retinoid X Receptor alpha (RXRa) (AID 2283012)
In short: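 HepG2 cells transiently transfected with GAL4-UAS reporter units and chimeric RXRa-Gal4 protein, treated 24 h. Reporter mRNA measured by RT-PCR, fluorescent labelling, HpaI digestion and capillary electrophoresis. Induction fitted against DMSO.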

[7] = target: human Retinoid X Receptor beta (RXRb), RXRB (gene 6257) (UniProt P28702); assay: ATG_RXRb_TRANS: Attagene TRANS-FACTORIAL HepG2 Assay for human Retinoid X Receptor beta (RXRb) (AID 2283013)
In short: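 HepG2 cells were transiently transfected with multiplexed GAL4-UAS reporters and a chimeric RXRb-Gal4 construct, then exposed for 24 h. Reporter mRNA was quantified by RT-PCR, FAM labeling, HpaI digestion and capillary electrophoresis; gain of signal was scored against DMSO.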

[8] = target: human Thyroid Receptor alpha (THRa1), THRA (gene 7067) (UniProt P10827); assay: ATG_THRa1_TRANS: Attagene TRANS-FACTORIAL HepG2 Assay for human Thyroid Receptor alpha (THRa1) (AID 2283014)
In short: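 HepG2 cells transiently transfected with multiplexed GAL4-UAS reporter units for exogenous chimeric THRa1-Gal4; reporter mRNA measured 24 h after dosing by RT-PCR, 6-FAM labelling, HpaI digestion and capillary electrophoresis. Gain-of-signal fitted versus DMSO baseline.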

[9] = BSK_3C_Proliferation: Cell Proliferation Assessment in the BioMAP Diversity Plus: 3C Assay (AID 2283006; active = hit-call score of the fitted dose curve at least 0.9, where 1 is the maximum; inactive = score below 0.9;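 for AC50: potency may reflect either rise or fall in cell number versus DMSO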); conditions: primary human endothelial cells (HUVEC)
In short: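 Subconfluent HUVEC (3C system) cultured with chemical; relative cell number read at 48 h by sulforhodamine B total-protein staining (0.1% SRB after 10% TCA fixation, 560 nm). Bidirectional fit relative to DMSO.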

[10] = target: human RAR-related Orphan Receptor beta (RORb), RORB (gene 6096) (UniProt Q92753); assay: ATG_RORb_TRANS: Attagene TRANS-FACTORIAL HepG2 Assay for human RAR-related Orphan Receptor beta (RORb) (AID 2283010)
In short: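 HepG2 cells transiently transfected with GAL4-UAS reporter units expressing chimeric NR-Gal4 protein; reporter mRNA measured 24 h after dosing by RT-PCR, 6-FAM labelling and capillary electrophoresis. Gain-of-signal fitted relative to DMSO baseline.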

Measured: AC50

Chain of Nuclear receptor subfamily 1 group I member 2 (Homo sapiens) (O75469 whole entry, looked up, the tested form may be a part): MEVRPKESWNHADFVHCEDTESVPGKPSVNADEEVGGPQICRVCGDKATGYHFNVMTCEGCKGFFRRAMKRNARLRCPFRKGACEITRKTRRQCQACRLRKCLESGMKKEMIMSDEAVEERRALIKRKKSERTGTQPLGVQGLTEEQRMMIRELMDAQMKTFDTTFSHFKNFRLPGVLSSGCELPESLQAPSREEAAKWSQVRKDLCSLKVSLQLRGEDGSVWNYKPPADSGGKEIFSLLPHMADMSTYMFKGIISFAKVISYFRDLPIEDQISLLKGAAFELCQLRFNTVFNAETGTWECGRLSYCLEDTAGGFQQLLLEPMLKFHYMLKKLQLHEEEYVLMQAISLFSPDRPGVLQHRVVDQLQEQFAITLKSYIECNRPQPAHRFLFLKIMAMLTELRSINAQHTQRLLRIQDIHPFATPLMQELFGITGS
Chain of Peroxisome proliferator-activated receptor gamma (Homo sapiens) (P37231 whole entry, looked up): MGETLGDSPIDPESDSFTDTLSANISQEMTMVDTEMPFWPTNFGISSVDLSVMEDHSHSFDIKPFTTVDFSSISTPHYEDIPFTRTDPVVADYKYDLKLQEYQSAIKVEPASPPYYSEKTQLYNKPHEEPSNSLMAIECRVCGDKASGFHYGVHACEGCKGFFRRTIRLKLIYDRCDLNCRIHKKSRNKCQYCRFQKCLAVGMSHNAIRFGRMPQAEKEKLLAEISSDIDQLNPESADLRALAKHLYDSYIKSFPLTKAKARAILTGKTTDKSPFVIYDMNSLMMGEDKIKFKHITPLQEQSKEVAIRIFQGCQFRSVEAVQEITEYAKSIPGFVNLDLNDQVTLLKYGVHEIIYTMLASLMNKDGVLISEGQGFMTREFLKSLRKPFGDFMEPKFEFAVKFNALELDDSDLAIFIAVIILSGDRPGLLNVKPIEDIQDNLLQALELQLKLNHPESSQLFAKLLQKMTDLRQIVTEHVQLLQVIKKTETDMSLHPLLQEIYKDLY
Chain of Retinoic acid receptor RXR-alpha (Homo sapiens) (P19793 whole entry, looked up, the tested form may be a part): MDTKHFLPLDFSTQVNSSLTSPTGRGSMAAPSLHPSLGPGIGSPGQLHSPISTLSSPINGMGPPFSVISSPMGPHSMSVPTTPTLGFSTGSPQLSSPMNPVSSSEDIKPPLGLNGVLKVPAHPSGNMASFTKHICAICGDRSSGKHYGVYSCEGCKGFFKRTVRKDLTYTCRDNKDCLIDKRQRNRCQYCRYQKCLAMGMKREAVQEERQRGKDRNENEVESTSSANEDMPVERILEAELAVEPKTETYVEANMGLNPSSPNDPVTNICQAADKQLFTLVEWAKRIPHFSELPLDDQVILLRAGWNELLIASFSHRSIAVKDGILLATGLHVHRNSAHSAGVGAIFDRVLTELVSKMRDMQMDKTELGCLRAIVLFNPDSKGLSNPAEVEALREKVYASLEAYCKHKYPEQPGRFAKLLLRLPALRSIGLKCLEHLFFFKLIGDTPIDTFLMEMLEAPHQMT
Chain of human Retinoid X Receptor beta (RXRb), RXRB (gene 6257) (P28702 whole entry, looked up, the tested form may be a part): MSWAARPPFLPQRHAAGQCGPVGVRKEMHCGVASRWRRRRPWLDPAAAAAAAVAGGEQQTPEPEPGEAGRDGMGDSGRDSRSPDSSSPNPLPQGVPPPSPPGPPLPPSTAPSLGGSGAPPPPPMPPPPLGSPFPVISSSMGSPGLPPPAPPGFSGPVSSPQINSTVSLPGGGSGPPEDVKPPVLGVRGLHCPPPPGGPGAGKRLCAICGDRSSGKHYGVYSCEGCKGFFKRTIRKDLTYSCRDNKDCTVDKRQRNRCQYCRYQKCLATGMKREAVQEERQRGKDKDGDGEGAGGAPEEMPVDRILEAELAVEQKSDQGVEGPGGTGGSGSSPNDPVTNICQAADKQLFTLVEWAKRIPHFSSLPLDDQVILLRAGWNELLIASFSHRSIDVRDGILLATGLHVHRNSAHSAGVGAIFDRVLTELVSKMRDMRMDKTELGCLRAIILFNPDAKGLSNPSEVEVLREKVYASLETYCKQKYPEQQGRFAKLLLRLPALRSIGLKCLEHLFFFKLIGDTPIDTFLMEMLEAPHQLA
Chain of human RAR-related Orphan Receptor beta (RORb), RORB (gene 6096) (Q92753 whole entry, looked up, the tested form may be a part): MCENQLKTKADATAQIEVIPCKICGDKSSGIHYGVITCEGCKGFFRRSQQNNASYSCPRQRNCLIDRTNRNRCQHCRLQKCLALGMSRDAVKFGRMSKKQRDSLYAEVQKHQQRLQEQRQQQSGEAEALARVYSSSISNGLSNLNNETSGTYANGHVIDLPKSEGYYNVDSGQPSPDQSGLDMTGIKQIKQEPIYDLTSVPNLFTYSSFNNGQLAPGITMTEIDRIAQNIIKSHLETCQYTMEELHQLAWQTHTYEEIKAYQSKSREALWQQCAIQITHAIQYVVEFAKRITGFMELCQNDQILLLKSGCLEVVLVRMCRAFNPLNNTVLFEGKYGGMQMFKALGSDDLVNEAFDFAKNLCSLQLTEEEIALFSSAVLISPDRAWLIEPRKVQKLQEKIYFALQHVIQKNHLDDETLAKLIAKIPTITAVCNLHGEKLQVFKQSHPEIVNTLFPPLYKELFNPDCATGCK
Chain of human Retinoic Acid Receptor gamma (RARg), RARG (gene 5916) (P13631 whole entry, looked up, the tested form may be a part): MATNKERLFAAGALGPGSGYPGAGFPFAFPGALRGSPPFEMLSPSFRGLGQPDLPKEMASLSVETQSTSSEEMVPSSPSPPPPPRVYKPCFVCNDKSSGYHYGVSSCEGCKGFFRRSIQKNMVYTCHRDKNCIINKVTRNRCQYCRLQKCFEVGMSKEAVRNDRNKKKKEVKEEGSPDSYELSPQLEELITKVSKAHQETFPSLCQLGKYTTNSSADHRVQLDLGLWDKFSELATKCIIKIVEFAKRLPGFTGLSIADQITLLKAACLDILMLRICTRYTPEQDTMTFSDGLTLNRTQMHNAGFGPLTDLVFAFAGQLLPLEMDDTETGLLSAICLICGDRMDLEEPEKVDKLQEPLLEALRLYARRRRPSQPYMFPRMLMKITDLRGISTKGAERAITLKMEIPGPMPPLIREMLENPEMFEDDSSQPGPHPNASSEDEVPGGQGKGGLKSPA
Chain of human RAR-related Orphan Receptor gamma (RORg), RORC (gene 6097) (P51449 whole entry, looked up, the tested form may be a part): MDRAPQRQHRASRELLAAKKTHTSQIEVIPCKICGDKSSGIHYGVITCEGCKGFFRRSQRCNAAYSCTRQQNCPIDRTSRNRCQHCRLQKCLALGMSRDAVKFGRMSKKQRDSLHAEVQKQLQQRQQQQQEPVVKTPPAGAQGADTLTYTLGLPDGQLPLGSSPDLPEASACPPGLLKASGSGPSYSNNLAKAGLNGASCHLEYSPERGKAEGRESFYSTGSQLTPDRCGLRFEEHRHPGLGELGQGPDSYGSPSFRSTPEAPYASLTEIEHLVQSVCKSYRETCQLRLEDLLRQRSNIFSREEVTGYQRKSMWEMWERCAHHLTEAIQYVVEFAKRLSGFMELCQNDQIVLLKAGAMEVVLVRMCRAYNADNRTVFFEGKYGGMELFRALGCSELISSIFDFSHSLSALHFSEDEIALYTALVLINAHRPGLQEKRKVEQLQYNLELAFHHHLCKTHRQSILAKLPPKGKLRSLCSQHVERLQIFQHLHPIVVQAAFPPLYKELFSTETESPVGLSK
Chain of Retinoic acid receptor alpha (Homo sapiens) (P10276 whole entry, looked up, the tested form may be a part): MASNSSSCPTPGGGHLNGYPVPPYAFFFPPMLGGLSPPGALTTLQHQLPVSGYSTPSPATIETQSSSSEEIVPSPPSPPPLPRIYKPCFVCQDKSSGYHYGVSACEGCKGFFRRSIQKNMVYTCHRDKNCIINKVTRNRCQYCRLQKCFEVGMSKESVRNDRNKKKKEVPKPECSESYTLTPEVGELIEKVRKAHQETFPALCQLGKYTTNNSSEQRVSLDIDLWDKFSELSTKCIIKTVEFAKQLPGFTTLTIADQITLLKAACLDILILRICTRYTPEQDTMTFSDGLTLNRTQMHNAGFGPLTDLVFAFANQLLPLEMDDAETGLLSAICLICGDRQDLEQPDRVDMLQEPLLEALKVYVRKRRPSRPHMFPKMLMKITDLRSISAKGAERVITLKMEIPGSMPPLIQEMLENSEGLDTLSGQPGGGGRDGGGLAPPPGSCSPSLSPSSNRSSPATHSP
Chain of human Thyroid Receptor alpha (THRa1), THRA (gene 7067) (P10827 whole entry, looked up, the tested form may be a part): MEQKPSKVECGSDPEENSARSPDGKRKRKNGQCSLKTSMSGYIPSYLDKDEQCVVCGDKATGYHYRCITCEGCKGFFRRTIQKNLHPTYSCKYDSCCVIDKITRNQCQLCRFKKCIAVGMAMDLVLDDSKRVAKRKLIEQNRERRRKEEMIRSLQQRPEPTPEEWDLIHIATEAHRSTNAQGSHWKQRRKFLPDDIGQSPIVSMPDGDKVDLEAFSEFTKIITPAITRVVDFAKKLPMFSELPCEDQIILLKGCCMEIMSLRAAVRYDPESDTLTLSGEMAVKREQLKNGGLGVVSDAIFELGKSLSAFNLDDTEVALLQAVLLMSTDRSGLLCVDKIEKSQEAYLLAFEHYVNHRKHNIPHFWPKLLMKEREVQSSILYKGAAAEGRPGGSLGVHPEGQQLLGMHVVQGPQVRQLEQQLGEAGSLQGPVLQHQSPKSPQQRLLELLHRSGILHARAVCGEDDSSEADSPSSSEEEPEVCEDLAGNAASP

CCC(C)c1cccc(C(C)CC)c1O (stereo unspecified)
active: [3] 4.53 µM | [7] 26.3 µM
not listed: [9] | [10]
inactive: all other assays above

CN(C)P(=O)(N(C)C)N(C)C
inactive: [1] | [2] | [3] | [8]

C[C@]12CC[C@H](O)CC1=CC[C@@H]1[C@@H]2CC[C@]2(C)C(=O)CC[C@@H]12
inactive: [1] | [2] | [4] | [6] | [7]
active: [3] 27.5 µM

C1CCC(NC2CCCCC2)CC1
not listed: [5] | [9] | [10]
inactive: all other assays above

CC(C)(c1ccccc1)c1ccc(O)c(C(C)(C)c2ccccc2)c1
active: [9] 6.91 µM | [3] 0.148 µM | [7] 1.66 µM
inactive: [1] | [2] | [6] | [8]

CCOP(=S)(OCC)Oc1ccc(S(C)=O)cc1 (stereo unspecified)
active: [3] 7.06 µM
not listed: [5]
inactive: all other assays above

COc1cc(-c2ccc(N)c(OC)c2)ccc1N
active: [1] 27.4 µM | [9] 28.8 µM | [4] 27.2 µM | [7] 27.6 µM
inactive: [1] | [9] | [2] | [3] | [4] | [10] | [6] | [8]

CC(C)c1cccc(C(C)C)c1O
active: [3] 4.74 µM | [7] 50.6 µM
not listed: [5] | [9]
inactive: all other assays above

O=C(O)C(F)(F)C(F)(F)C(F)(F)C(F)(F)C(F)(F)C(F)(F)F
inactive: [1] | [9] | [2] | [3] | [4] | [10] | [5] | [6] | [7] | [8]
active: [2] 65.4 µM and 72.5 µM | [7] 51.7 µM and 56.5 µM

CCOC(=O)Nc1cccc(OC(=O)Nc2ccccc2)c1
inactive: [1] | [2] | [3] | [8]

O=[N+]([O-])c1ccc2c3c(cccc13)CC2
active: [2] 22.7 µM | [3] 2.41 µM | [7] 27.5 µM
not listed: [5] | [10]
inactive: all other assays above

CCCCCCCCCl
not listed: [5] | [8] | [9]
inactive: all other assays above

ClC(Cl)=C(Cl)C(Cl)=C(Cl)Cl
active: [9] 14.3 µM
not listed: [1] | [10]
inactive: all other assays above

C=C(C)C(=O)[O][Sn]([CH2]CCC)([CH2]CCC)[CH2]CCC
inactive: [8]
active: [9] 0.148 µM | [2] 0.291 µM | [3] 0.286 µM | [6] 0.00348 µM | [7] 0.0323 µM

C[C@]12CCC(=O)C[C@@H]1CC[C@@H]1[C@@H]2CC[C@]2(C)[C@@H](O)CC[C@@H]12
inactive: [2] | [3] | [4] | [10] | [6] | [7] | [8]
active: [9] 18.3 µM | [3] 11.9 µM

C(=NC1CCCCC1)=NC1CCCCC1
inactive: [2] | [3] | [6] | [8]
active: [9] 28.6 µM

CC(=O)OC(c1ccccc1)C(Cl)(Cl)Cl (stereo unspecified)
active: [3] 59 µM
inactive: [9] | [2] | [6] | [8]

O=C(O)CCC(F)(C(F)(F)F)C(F)(F)F
inactive: [9]

C=C(C)C#N
inactive: [1] | [10] | [6]

COP(=S)(OC)Oc1c(Cl)cc(C)cc1Cl
inactive: [2] | [6]
active: [9] 20 µM | [3] 6.51 µM | [7] 22 µM

Oc1c(I)cc(I)cc1I
active: [9] 11.4 µM | [2] 9.7 µM | [3] 6.69 µM | [8] 7.66 µM
inactive: [6] | [7]

OCc1ccco1
inactive: [3] | [10] | [5] | [6]
active: [9] 19.8 µM | [2] 39.7 µM

CCCCCCCCC(=O)NCc1ccc(O)c(OC)c1
active: [9] 13.6 µM | [2] 27.3 µM
inactive: [3] | [4]

COc1cc(OC)nc(NC(=O)NS(=O)(=O)c2ncccc2C(=O)N(C)C)n1
active: [3] 100 µM
not listed: [1] | [4] | [8]
inactive: all other assays above

COC(=O)Cc1ccccc1
inactive: [9] | [2] | [3] | [10] | [6]

Nc1cccc2ccccc12
active: [9] 7.58 µM
inactive: [2] | [3] | [6] | [7] | [8]

COP(=S)(OC)Oc1ccc(Sc2ccc(OP(=S)(OC)OC)cc2)cc1
active: [9] 15.7 µM | [2] 13.7 µM | [3] 4.45 µM
not listed: [1] | [10]
inactive: all other assays above
